# Laboratory results from PubChem BioAssay (NCATS).
# Records with an inconclusive call do not appear. Unmarked numbers belong to inactive results. Active and inactive are the calls of the source. Calls come from the whole dose curve; as a rule, active = well fitted inhibition curve with a large enough effect; inconclusive = small, poorly fitted or top-dose-only effect; inactive = flat fitted curve, though single readings scatter.
# Test system: CRL-7250
# Experiment: Cytotoxic Profiling of Annotated Libraries Using Quantitative High-Throughput Screening (AID 1296008); note: nearly all actives have a fitted effect of over 60% in size
# Settings: Five cell lines viability, CellTiter-Glo ATP luminescence, 48-72 h; max response: active compounds read low
# In short: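 Cells exposed to compounds for 48 or 72 hr at 37 degrees Celsius. Viability read as ATP-coupled luminescence with CellTiter-Glo after 10 min at room temperature.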
# % is set by controls: 0 for no effect and ±100 for the full control effect; potency is the fitted concentration of half-maximal effect.
SMILES,Potency,outcome,max response [%]
Cc1cc(O)c(-c2ccc([C@@H](C)CN(C)C)cc2)c2c1[nH]c(=O)c1sccc12,0.116 µM (active),,
C[C@@H]1CC[C@]2(C(=O)OC3OC(CO)C(O)C(O)C3O)CC[C@]3(C)C(=CCC4[C@@]5(C)CC[C@H](O)[C@](C)(C(=O)O)C5CC[C@]43C)C2[C@]1(C)O (stereo not given in full),,inactive,
CCc1c(-c2ccccc2)c(-c2ccccc2)nn1-c1ccccc1-c1cccc(OCC(=O)O)c1,,,-8.36
Nc1nc2c(ncn2[C@@H]2O[C@H](CO)[C@@H](O)[C@H]2O)c(=O)[nH]1,,,-5
Cn1c(=O)cc(N2CCCC(N)C2)n(Cc2cc(F)ccc2C#N)c1=O (stereo not given),,,3.15
COc1cc2c(cc1O)CC[C@H]1[C@@H]2CC[C@]2(C)[C@H](O)CC[C@@H]12,14.6 µM (active),,
C[C@@H]1O[C@@H](O[C@H]2[C@H](O)[C@@H](O)[C@H](OC[C@H]3O[C@@H](OC(=O)[C@]45CCC(C)(C)C[C@H]4C4=CCC6[C@@]7(C)CC[C@H](O[C@@H]8OC[C@H](O)[C@H](O[C@@H]9O[C@H](CO)[C@@H](O)[C@H](O)[C@H]9O)[C@H]8O)[C@@](C)(CO)C7CC[C@@]6(C)[C@]4(C)CC5)[C@H](O)[C@@H](O)[C@@H]3O)O[C@@H]2CO)[C@H](O)[C@H](O)[C@H]1O (stereo not given in full),,inactive,
COC(=O)CCc1cc2ccoc2c(OC)c1O[C@@H]1O[C@H](CO)[C@@H](O)[C@H](O)[C@H]1O,,,-7.38
CC1(C)CC[C@]2(C(=O)O[C@@H]3O[C@H](CO)[C@@H](O)[C@H](O)[C@H]3O)CC[C@]3(C)C(=CCC4[C@@]5(C)CC[C@H](O[C@@H]6O[C@H](C(=O)O)[C@@H](O)[C@H](O)[C@H]6O)C(C)(C)C5CC[C@]43C)C2C1 (stereo not given in full),,,0.241
C=C(C(=O)O)[C@H]1C[C@]2(C)[C@@H](O)CC[C@]23O[C@H]1C[C@@H]3C,,,-8.76
CCOCc1nc2c(N)nc3ccccc3c2n1CC(C)(C)O,,,-6.16
CCc1c(C)nc2c(-c3cnn(-c4cc(CO)ccn4)c3)c[nH]n2c1=O,,,-0.312
Cc1cc(OCc2nc(-c3ccccc3Cl)cs2)ccc1OCC(=O)O,,,-3.46
NC1CCCCN(c2c(F)cc3c(=O)c(C(=O)O)cn(C4CC4)c3c2Cl)C1 (stereo not given),,,3.42
c1ccc(-c2ncc(CN3CCN(c4ncccn4)CC3)[nH]2)cc1,,,-0.931
COc1cc(/C=C/CO)cc(OC)c1O[C@@H]1O[C@H](CO[C@@H]2O[C@H](CO)[C@@H](O)[C@H](O)[C@H]2O)[C@@H](O)[C@H](O)[C@H]1O,,,3.07
CC(C)(C)NS(=O)(=O)c1cncc(-c2cc(F)c3nc(N)nn3c2)c1,,inactive,
CN[C@@H]1[C@H](O[C@H]2[C@H](O[C@@H]3[C@@H](O)[C@H](O)[C@@H](N=C(N)N)[C@H](O)[C@H]3N=C(N)N)O[C@@H](C)[C@]2(O)C=O)O[C@@H](CO)[C@H](O)[C@H]1O,,,2.94
CC(C)=CCC[C@](C)(O)[C@H]1CC[C@]2(C)[C@@H]1[C@H](O)CC1[C@@]3(C)CC[C@H](O)C(C)(C)[C@@H]3[C@@H](O[C@@H]3O[C@H](CO)[C@@H](O)[C@H](O)[C@H]3O[C@@H]3O[C@H](CO)[C@@H](O)[C@H](O)[C@H]3O)C[C@]12C (stereo not given in full),,,-7.72
Cc1cc(C(=O)N2CCCCc3ccccc32)ccc1CNC(=O)N1CCC[C@H]1C(=O)N(C)C,,,-2.89

SMILES,Potency,outcome,max response [%]
C[C@@H](O)[C@H](NC(=O)c1ccc(C#Cc2ccc(CN3CCOCC3)cc2)cc1)C(=O)NO,,,-14.3
NC(=O)C(CCC(F)(F)F)N(Cc1ccc(-c2ncon2)cc1F)S(=O)(=O)c1ccc(Cl)cc1 (stereo not given),,,-7.08
CC(=O)OC[C@]12[C@H](OC(C)=O)C(=O)[C@@H]3[C@@H](OC(C)=O)[C@@]14O[C@@]3(C)COC(=O)c1cccnc1[C@@H](C)[C@H](C)C(=O)O[C@@H]([C@H](O)[C@@H]2OC(C)=O)[C@]4(C)O,,,0.341
COc1cc(NC(=O)Nc2cccc(CNC(=O)O[C@H]3CCOC3)c2)ccc1-c1cnco1,8.2 µM (active),,
O=C(Nc1c(-c2cccs2)nc2ccccn12)c1ccc(Cl)cc1,,inactive,
CCCCc1ccc(C(=O)Nc2cc(-c3ccc(Cl)cc3)nn2-c2ccc(Cl)cc2)cc1,,,-0.768
O=C(O)c1cc(I)ccc1NC(=O)[C@H](Cc1ccccc1)NCc1ccccc1,,,-2.69
COc1cc(C2Oc3c(OC)cc(CCCO)cc3C2CO)ccc1O[C@H]1O[C@H](C)[C@@H](O)[C@H](O)[C@@H]1O (stereo not given in full),,inactive,
C=CC[C@]12C[C@@H](OC)C(=O)C(OC)=C1O[C@@H](c1cc(OC)c3c(c1)OCO3)[C@@H]2C,,,4.3
O=C(O)CC(=O)OC[C@H]1O[C@@H](Oc2ccc3c(c2)OC[C@H]2c4cc5c(cc4O[C@@H]32)OCO5)[C@H](O)[C@@H](O)[C@@H]1O,,,-24.1
CC(Nc1ncnc2nc[nH]c12)c1cc2cccc(Cl)c2c(=O)n1-c1ccccc1 (stereo not given),,,-7.8
C/C(=C\C=C\C(C)C1CCC2(C)C3CCC4C(C)(C)C(=O)CCC45CC35CCC12C)C(=O)O (stereo not given),,,-5.15
COc1c2ccoc2cc2oc(CO[C@@H]3O[C@H](CO)[C@@H](O)[C@H](O)[C@H]3O)cc(=O)c12,,,-0.0339
Cc1cc(NC(=O)Nc2ccc(F)c(F)c2)n(-c2ccccc2)n1,,,4.98
C=CCC1=C[C@]2(OC)[C@H](C)[C@@H](c3ccc(O)c(OC)c3)O[C@]2(OC)CC1=O,,,-0.729
C[C@@H]1C(=O)O[C@H]2C[C@]34[C@H]5C[C@@H](C(C)(C)C)[C@]36[C@@H](OC(=O)[C@H]6O)O[C@]4(C(=O)O5)[C@]21O,,,-0.0261
C=C1C(=O)O[C@H](CCC)[C@H]1C(=O)O,,,3.05
CC1(C)CCCC2(C)C(CO)C(CO)=CCC12 (stereo not given),,,-20.3
CC1=C(C)C(=O)OC(C(C)C2CCC3C4C5OC5C5(O)CC(OC6OC(CO)C(OC7OC(C)C(O)C(O)C7O)C(O)C6O)CC(O)C5(C)C4CCC23C)C1 (stereo not given),,inactive,
C/C1=C\CC[C@]2(C)O[C@@H]2[C@H](O)[C@H](C(C)C)[C@H](OC(=O)/C=C/c2ccccc2)C1,,,-51
